Experimental data from article PMC5540273 (PLoS ONE, 2017).

Tests used:
Settings in all cases: concentration: 1 μM, replicates: in singlicate; n = 1
STK16 = system: STK16
STK33 = system: STK33
STK35 = system: STK35
STK36 = system: STK36
STK39 = system: STK39
SYK = system: SYK
SgK110 = system: SgK110
TAK1 = system: T1, TAK1
T1 construct: gene MAP3K7

TAOK1 = system: TAOK1
TAOK2 = system: TAOK2
TAOK3 = system: TAOK3
TBK1 = system: TBK1
TEC = system: TEC
TESK1 = system: TESK1
TGFBR1 = system: TGFBR1
TGFBR2 = system: TGFBR2
TIE1 = system: TIE1
TIE2 = system: T2, TIE2
T2 construct: gene TEK

TLK1 = system: TLK1
TLK2 = system: TLK2
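Also: KINOMEscan kinase panel screen.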

| SMILES | %Inh (STK16) [%] | %Inh (STK33) [%] | %Inh (STK35) [%] | %Inh (STK36) [%] | %Inh (STK39) [%] | %Inh (SYK) [%] | %Inh (SgK110) [%] | %Inh (TAK1) [%] | %Inh (TAOK1) [%] | %Inh (TAOK2) [%] | %Inh (TAOK3) [%] | %Inh (TBK1) [%] | %Inh (TEC) [%] | %Inh (TESK1) [%] | %Inh (TGFBR1) [%] | %Inh (TGFBR2) [%] | %Inh (TIE1) [%] | %Inh (TIE2) [%] | %Inh (TLK1) [%] | %Inh (TLK2) [%] |
| --- | --- | --- | --- | --- | --- | --- | --- | --- | --- | --- | --- | --- | --- | --- | --- | --- | --- | --- | --- | --- |
| O=C(Nc1n[nH]c2cc(-c3cccc(F)c3F)ccc12)C1CC1 [SB-733894] | 12 | 0 | 0 | 9 | 0 | 0 | 17 | 48 | 23 | 0 | 16 | 18 | 4 | 8 | 1 | 14 | 0 | 17 | 0 | 5 |
| COc1cc2ncnc(Nc3ccc4nc(-c5ccccc5)[nH]c4c3)c2cc1OC.Cl [GW282450] | 19 | 0 | 0 | 0 | 0 | 43 | 0 | 23 | 0 | 0 | 0 | 12 | 0 | 20 | 0 | 0 | 1 | 0 | 0 | 0 |
| Nc1nc(-c2nccs2)c(-c2ccnc3ccccc23)s1 [GW693542] | 32 | 0 | 0 | 0 | 10 | 24 | 13 | 0 | 0 | 0 | 0 | 5 | 16 | 26 | 27 | 55 | 26 | 0 | 0 | 0 |
| Cl.O=C(Nc1cccc(-c2nn3ncccc3c2-c2ccnc(Nc3cccnc3)n2)c1)c1c(F)cccc1F [GSK312879] | 3 | 0 | 0 | 96.7 | 17 | 3 | 0 | 0 | 5 | 0 | 7 | 0 | 13 | 0 | 0 | 0 | 34 | 1 | 0 | 0 |
| Cn1ccc2ncnc(Oc3ccc(Nc4nc5ccccc5[nH]4)cc3)c21 | 15 | 0 | 19 | 0 | 0 | 0 | 0 | 0 | 0 | 0 | 0 | 0 | 0 | 0 | 0 | 0 | 5 | 0 | 0 | 0 |
| CS(=O)(=O)c1ccc(-c2c(-c3ncn[nH]3)sc(N3CCOCC3)c2C#N)cc1 | 7 | 0 | 0 | 1 | 0 | 23 | 15 | 33 | 0 | 0 | 0 | 14 | 9 | 0 | 12 | 10 | 11 | 9 | 5 | 0 |
| O=C(Nc1n[nH]c2nc(-c3nccs3)c(Br)cc12)C1CCCC1 [SB-742609] | 0 | 0 | 0 | 0 | 21 | 20 | 0 | 0 | 0 | 0 | 0 | 0 | 0 | 43 | 31 | 0 | 14 | 0 | 0 | 0 |
| COc1ccc(CNC(=O)NC2CCN(c3ccnc(Nc4cc(OC)c(OC)c(OC)c4)n3)C2)cc1 (centres unmarked) [GSK1379748] | 54 | 0 | 0 | 0 | 1 | 21 | 0 | 0 | 0 | 0 | 0 | 15 | 0 | 2 | 0 | 0 | 20 | 0 | 9 | 0 |
| NC(=O)c1nnc2ccccc2c1N | 2 | 11 | 10 | 0 | 27 | 1 | 0 | 19 | 20 | 28 | 3 | 40 | 0 | 6 | 1 | 0 | 14 | 98.7 | 14 | 0 |
| COc1ccccc1-c1ccc2c(NC(=O)C3CC3)n[nH]c2n1 [SB-711239] | 28 | 20 | 0 | 6 | 18 | 20 | 14 | 0 | 0 | 0 | 0 | 26 | 0 | 8 | 14 | 1 | 6 | 11 | 0 | 2 |
